# Measured values taken from the supplement of paper PMC3342239.
# Structures can show the parent of a compound that is named as a salt.
# Test system: Saccharomyces cerevisiae
# Assay: fraction of cells in G1 phase (DNA content, flow cytometry); higher = more cells with unreplicated DNA (G1 delay)
# Conditions: temperature: 30 C; YPD; JTY2953 pdr5 snq2 (sensitized); drug added to: cultures diluted from stationary phase; 6-7 h
# How it was run: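 Overnight cultures of sensitized JTY2953 were diluted 1∶200 into drug at a final 20 µg/ml and fixed after 6–7 h, and further runs treated dividing JTY2953 or BY4741, fixing them 6 h and 4.33 h later respectively. All growth used YPD at 30°C with S. cerevisiae and library drugs. After ethanol fixation and SYTOX Green staining, flow cytometry recorded 10,000 events. The G1 fraction equals the Dean-Jett-Fox G1 peak area over the G1 plus G2/M areas.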
row,SMILES,fraction of cells in G1 phase
1,C[C@](N)(Cc1ccc(O)c(O)c1)C(=O)O [Methyldopa] (94.6883 µM),0.412
2,CC(C)n1c(/C=C/[C@@H](O)C[C@@H](O)CC(=O)O)c(-c2ccc(F)cc2)c2ccccc21 [Fluvastatin Na] (48.6053 µM),0.464
3,O=C(c1ccc(OCCN2CCCCC2)cc1)c1c(-c2ccc(O)cc2)sc2cc(O)ccc12 [Raloxifene HCl] (42.2301 µM),0.508
4,COc1cc2c(cc1OC)-c1c/c(=N\c3c(C)cc(C)cc3C)n(C)c(=O)n1CC2 [Trequinsin HCl] (45.2489 µM),0.425
5,OCc1cc(C(O)CNCCCCCCOCCCCc2ccccc2)ccc1O (stereo not given) [Salmeterol] (48.1257 µM),0.472
6,CCCCNc1cc(C(=O)O)cc(S(N)(=O)=O)c1Oc1ccccc1 [Bumetanide] (54.8812 µM),0.566
7,CCOc1nc2cccc(C(=O)O)c2n1Cc1ccc(-c2ccccc2-c2nnn[nH]2)cc1 [Candesartan] (45.4065 µM),0.506
8,CCCN[C@H]1CCc2nc(N)sc2C1 [Pramipexole] (94.6382 µM),0.48
9,CC(=O)OCC[N+](C)(C)C [Acetylcholine Cl] (136.789 µM),0.483
10,CCCCC[C@H](O)/C=C/[C@H]1[C@H](O)CC(=O)[C@@H]1CCCCCCC(=O)O [Alprostadil] (56.4189 µM),0.447
11,C[C@]12C=CC(=O)C=C1CC[C@@H]1[C@@H]2C(=O)C[C@@]2(C)[C@H]1CC[C@]2(O)C(=O)CO [Prednisone] (55.7976 µM),0.496
12,COc1cc2ncnc(Nc3ccc(F)c(Cl)c3)c2cc1OCCCN1CCOCC1 [Gefitinib] (44.7514 µM),0.535
13,COc1cc2c(cc1OC)C(=O)C(CC1CCN(Cc3ccccc3)CC1)C2 (stereo not given) [Donepezil HCl] (48.0769 µM),0.515
14,COc1cccc2c1C(=O)c1c(O)c3c(c(O)c1C2=O)C[C@@](O)(C(C)=O)C[C@@H]3O[C@H]1C[C@H](N)[C@H](O)[C@H](C)O1 [Daunorubicin HCl] (37.9123 µM),0.596
15,Nc1nc2c(ncn2COC(CO)CO)c(=O)[nH]1 [Ganciclovir] (78.3591 µM),0.451
16,CC[N+](CC)(CC)CCOc1cccc(OCC[N+](CC)(CC)CC)c1OCC[N+](CC)(CC)CC [Gallamine triethiodide] (39.1519 µM),0.516
17,COc1ccc2c(c1)c(CC(=O)O)c(C)n2C(=O)c1ccc(Cl)cc1 [Indomethacin] (55.8977 µM),0.519
18,CCC[C@@H]1C[C@@H](C(=O)N[C@@H]([C@H]2O[C@H](SC)[C@H](O)[C@@H](O)[C@H]2O)[C@@H](C)O)N(C)C1 [Lincomycin] (49.195 µM),0.539
19,CCC[C@@H]1C[C@@H](C(=O)N[C@@H]([C@H]2O[C@H](SC)[C@H](O)[C@@H](O)[C@H]2O)[C@H](C)Cl)N(C)C1 [Clindamycin HCl] (47.0598 µM),0.505
20,C[C@H]1COc2c(C3(N)CC3)c(F)cc3c(=O)c(C(=O)O)cn1c23 [Pazufloxacin] (62.8324 µM),0.474
21,O=c1[nH]c(=O)n([C@H]2C[C@H](O)[C@@H](CO)O2)cc1F [Floxuridine] (81.2358 µM),0.514
22,CC(C)(C#N)c1cc(Cn2cncn2)cc(C(C)(C)C#N)c1 [Anastrozole] (68.1723 µM),0.518
23,CS(=O)(=O)Nc1ccc([N+](=O)[O-])cc1Oc1ccccc1 [Nimesulide] (64.8687 µM),0.58
24,CO/N=C(\C(=O)N[C@@H]1C(=O)N2C(C(=O)O)=C(COC(C)=O)CS[C@H]12)c1csc(N)n1 [Cefotaxime acid] (43.9106 µM),0.485
25,CN(C)CCC=C1c2ccccc2CCc2ccccc21 [Amitriptyline HCl] (63.7146 µM),0.418
26,O=C(O)CCC(=O)c1ccc(-c2ccccc2)cc1 [Fenbufen] (78.6509 µM),0.572
27,COc1ccccc1OCC(O)CO (stereo not given) [Guaifenesin] (100.898 µM),0.463
28,CCN(CC)CCCC(C)Nc1ccnc2cc(Cl)ccc12 (stereo not given) [Chloroquine phosphate] (62.5232 µM),0.469
29,NC(=O)N1c2ccccc2CC(=O)c2ccccc21 [Oxcarbazepine] (79.2785 µM),0.503
30,CNC(=C[N+](=O)[O-])NCCSCc1ccc(CN(C)C)o1 [Ranitidine HCl] (63.6114 µM),0.501
